The values below come from PubChem BioAssay AID651602 (The Scripps Research Institute Molecular Screening Center, 2012).

Out of some 360,000 compounds screened, about 950 (0.26%) were called active. Cut-off read from the data, not from the text of the source: active = inhibition above about 11%; inactive = the rest. What follows is part of a selection rich in actives, with near analogues and random picks from the rest.

The assay can be described thus: growth loss of phage-infected E. coli, primary screen, RecBCD inhibitor project, absorbance, with phage, HTS (AID 651602). To be noted: at 11.9 µM, hits give high values.
Consider `COC(=O)[C@]12C[C@H](CC(=O)NCCC(C)C)C(=O)N(CCc3ccc(OC)c(OC)c3)C1=C[C@H](C(C)(C)C)O[C@@H]2C`, for which the inhibition is 4.73% (inactive). As to `N#Cc1ccccc1NC(=O)COc1c(Br)cc(Br)c2cccnc12`, the inhibition is -0.78% (inactive). The same measure for `CN1CCCCC(NC(=O)C(C)(C)C)C1=O` (stereo not given): 2.65% (inactive); for `COc1cccc(-c2cc(CNC(=O)[C@@H](Cc3ccccc3)NC(=O)[C@H]3O[C@@H](n4cnc(C(N)=O)n4)[C@H](O)[C@@H]3O)no2)c1`: 2.06% (inactive); for `Nc1[nH]c(C(=O)c2ccc(Br)cc2)c(-c2ccc3c(c2)OCO3)c1C(=O)NCCc1c[nH]c2ccccc12`: -1.27% (inactive). The value for `O=c1ccc2c(-c3ccccc3S(=O)(=O)O)c3ccc(O)c(O)c3oc-2c1O` was 12.7% (active); that for `CCOc1ccc(C(CCc2ccccc2)NC(=O)c2ccc(OC)c(OC)c2)cc1OCC` (stereo not given) was -0.08% (inactive).

For `CC(=O)C1=C(C)N(Cc2ccccc2)C(=S)NC1c1cccc(Br)c1` (stereo not given), the inhibition is 2.19% (inactive). The value for `CCCCOCC1CN(CCCC)S(=O)(=O)c2c(Oc3ccc(F)cc3)cccc2O1` (stereo not given) was 5.95% (inactive); that for `CN(C)C(=O)N1CCN(C(=O)[C@@H](Cc2ccccc2)NC(=O)[C@H]2O[C@@H](n3ccc(N)nc3=O)[C@H](O)[C@@H]2O)CC1` was 1.56% (inactive); that for `COc1ccc(-c2ccccc2C2Cc3nnccc3CN2C(=O)Nc2ccccc2)cc1` (stereo not given) was 3.48% (inactive). For `COCc1[nH]nc2c1C(c1ccccc1)N(c1ccccc1)C2=O` (stereo not given), the inhibition is 1.43% (inactive). The same measure for `O=C(Nc1c(Cl)c(C2CC2)nn1-c1ccccc1)C(Cl)(Cl)Cl`: 1.86% (inactive); for `CCOC(=O)c1ccc(NC(=O)Cn2cnc3cc(C)c(C)cc32)cc1`: 18.8% (active). On to `Clc1cccc2c1C1CC2CCN1Cc1ccccc1` (stereo not given), for which the inhibition is 2.92% (inactive).

On to `O/N=C1\CC2(Cc3nonc31)OCCO2`, for which the inhibition is 0.95% (inactive). On to `CC1CCN(C(=O)Cn2cc(C(=O)c3ccco3)c3ccccc32)CC1`, for which the inhibition was 2.64% (inactive). The same measure for `Nc1nonc1-n1nnc(C(=O)N/N=C/c2cc(Br)ccc2O)c1CSC1=NCCS1`: 11.6% (active); for `COCCNC(=S)N(C)[C@H]1C[C@H]2c3[nH]c4ccccc4c3CCN2C[C@H]1[C@H](C)O`: 0.63% (inactive). In the case of `COc1cc(NC(=O)CSc2ccc(-c3cccnc3)nn2)cc(OC)c1`, the inhibition is 0.39% (inactive). The value for `CC1(C(=O)NS(=O)(=O)c2ccccc2)CCN1C(=O)C/C=C/c1ccccc1` (stereo not given) was 13.4% (active); that for `Nc1[nH]c(C(=O)c2ccccc2)c(-c2ccc(Cl)cc2Cl)c1C(=O)c1ccccc1` was 3.17% (inactive). On to `C[C@H](O)[C@@H]1C(=O)N2CCc3c([nH]c4c(-c5ccc6c(c5)OCO6)cccc34)[C@@H]2C[C@@H]1N(C)C(=O)c1ccco1`, for which the inhibition was 4.12% (inactive). The same measure for `COc1ccccc1-c1ccc([C@@H]2C[C@H]3[C@H](CON3C)CN2S(=O)(=O)c2cc(Cl)cc(Cl)c2)cc1`: 3.4% (inactive); for `CC(=O)NN1C(=O)c2ccccc2NC1c1ccccc1` (stereo not given): -1.19% (inactive); for `O=C(NNC(=O)c1cc(S(=O)(=O)N2CCCCC2)ccc1Cl)c1ccccc1O`: 1.7% (inactive). The same measure for `O=C1c2ccccc2C2=Nc3ccccc3SC(c3ccccc3F)C12` (stereo not given): 19.6% (active); for `Nc1c(C(=O)Nc2ccc3c(c2)OCCO3)nnn1Cc1ccccc1`: 5.25% (inactive); for `Cc1ccc2nc(CN(C)C(=O)[C@@H](Cc3ccccc3)NC(=O)[C@H]3O[C@@H](n4ccc(=O)[nH]c4=O)[C@H](O)[C@@H]3O)[nH]c2c1`: 2.03% (inactive). The value for `Cc1ccc(NC(=O)CCC(=O)N/N=C/c2ccco2)c(C)c1` was 0% (inactive); that for `NC(=O)c1ncn([C@@H]2O[C@H](C(=O)O)[C@@H](O)[C@H]2O)n1` was 0.63% (inactive). Take `O=C1[C@@H](c2ccccc2)[C@@H](c2ccccc2)N1c1ccccc1`: the inhibition was 1.64% (inactive). The value for `C=CCN=C1NC(c2ccccc2)C(C(=O)OC)=C(C)N1Cc1ccc(C(F)(F)F)cc1` (stereo not given) was 3.49% (inactive); that for `COC(=O)[C@H](CC(C)C)NS(=O)(=O)c1c(F)cccc1F` was 4.61% (inactive); that for `O=C(C(=O)N1CCC(CNS(=O)(=O)Cc2ccccc2)CC1)c1cc2ccccc2o1` was 1.63% (inactive).

In the case of `Cc1ccc2nc(-c3ccc(CN4CCC(n5cc(-c6ccccc6)[nH]c5=O)CC4)cc3)c(-c3ccccc3)nc2c1`, the inhibition was 2.06% (inactive).

In the case of `O=C(NCc1ccccc1)[C@@H]1CCCN1C(=O)[C@@H](NS(=O)(=O)c1ccc(F)cc1F)C1CCCCC1`, the inhibition is 3.12% (inactive).

With `CC(C)=CC(=O)Nc1nnc(-c2ccc(F)cc2)s1`, the inhibition was 1.99% (inactive).

With `O=C(O)Cn1cnc2c(NCc3ccccc3)ncnc21`, the inhibition is -1.71% (inactive). The value for `CC[C@H](NC(=O)[C@H](Cc1ccccc1)NC(=O)[C@H]1O[C@@H](n2cnc3c(=O)[nH]c(N)nc32)[C@H](O)[C@@H]1O)c1ccccc1` was 3.64% (inactive); that for `CC(=O)N1C[C@@H](CO)[C@@H](N(C)C(=O)C(C)(C)C)C[C@H]1c1ccccc1Br` was 2.5% (inactive); that for `CCCN1C(=O)c2[nH]nc(-c3ccccc3)c2C1c1ccccc1` (stereo not given) was 1.78% (inactive). The same measure for `CCN1CCN(C(=O)N[C@@H](C(=O)N[C@@H]2C(=O)N3C(C(=O)O)=C(CSc4nnnn4C)CS[C@H]23)c2ccc(O)cc2)C(=O)C1=O`: 103% (active). Consider `CCn1c(=O)cc(SCC(=O)NCc2ccc3c(c2)OCO3)c2ccccc21`, for which the inhibition is 1.95% (inactive). The same measure for `COC(=O)C1=C(C)N(Cc2ccccc2C(F)(F)F)C(=NCc2ccc(OC)cc2)NC1c1cccc(C(F)(F)F)c1` (stereo not given): 5.38% (inactive); for `CC[C@H]1OC(=O)[C@H](C)[C@@H](O[C@H]2C[C@@](C)(OC)[C@@H](O)[C@H](C)O2)[C@H](C)[C@@H](O[C@@H]2O[C@H](C)C[C@H](N(C)C)[C@H]2O)[C@](C)(O)C[C@@H](C)[C@@H]2N[C@@H](COCCOC)O[C@H]([C@H]2C)[C@]1(C)O`: 39.4% (active). The same measure for `COc1ccc(SSc2ccc(OC)cc2C(=O)O)c(C(=O)O)c1`: 3.45% (inactive); for `COc1ccccc1Cc1c(-c2ccc(F)cc2)nc2ccc(C)cn12`: 2.63% (inactive). The value for `C#CCN([C@@H](C)C(=O)OCC)S(=O)(=O)c1ccc(Br)cc1F` was 1.36% (inactive); that for `OC(c1ccccc1)(c1ccccc1)C1CCN(CCCOc2ccc(-c3ccsc3)cc2)CC1` was -2.69% (inactive); that for `O=C(Nc1cc(-c2ccccc2)nn1-c1ccccc1F)c1ccc([N+](=O)[O-])cc1` was 3.65% (inactive). As to `O=S1(=O)c2c(cccc2N2CCCCC2)O[C@H](COCc2ccccc2)CN1C1CC1`, the inhibition is 1.52% (inactive). The value for `Cc1cc(N2CCN(C(=O)OC(C)(C)C)C[C@H]2C)ccc1N1CCN(Cc2ccccc2)[C@H](C)C1` was 7.28% (inactive); that for `NC1=NC(=O)C(Cc2cccc(Cl)c2)S1` (stereo not given) was 2.84% (inactive); that for `O=C1c2ccccc2NC(c2ccc(-c3cccc(Cl)c3)o2)N1O` (stereo not given) was 21% (active). Take `COC(=O)C1=C(C)NC(=S)NC1c1ccc(OC)cc1` (stereo not given): the inhibition was 3.49% (inactive). The same measure for `S=C(NCC1COc2ccccc2O1)Nc1ccc(Br)cc1` (stereo not given): 11.1% (active). As for `O=C(/C=C/c1ccc(Cl)cc1)Nc1ccc(Br)cn1`, the inhibition was -0.92% (inactive). Take `O=C(Nc1ccc(Br)cn1)c1ccc([N+](=O)[O-])o1`: the inhibition is 15.1% (active). Take `Cc1cccc(NC(=O)Cn2cc(C(=O)c3ccco3)c3ccccc32)c1`: the inhibition is 16.3% (active). The same measure for `CCOc1ccc(Cn2nnc(C(=O)Nc3ccc(OC)cc3OC)c2N)cc1`: 10.9% (active). The value for `CC(C)(C)OC(=O)N/N=C/c1ccc(C(=O)O)cc1` was 1.87% (inactive).

For the molecule `C/C(=N\Nc1ccc(Cl)nn1)c1ccccc1O`, the inhibition was -5.1% (inactive). The value for `Cc1ccc(-c2cnc(C(O)c3cc(Cl)cc(Cl)c3)[nH]2)cc1` (stereo not given) was 17.1% (active). For `CCN1CCN(c2nc(Nc3cc(OC)ccc3OC)nc(Nc3cc(OC)ccc3OC)n2)CC1`, the inhibition was 99.1% (active).

In the case of `CN1CCN(c2cc3c(cc2F)c(=O)c(C(=O)O)cn3CCF)CC1`, the inhibition is 99.2% (active). Consider `O=C(C(=O)N1CCC(CNC(=O)c2cccnc2Cl)CC1)c1cccs1`, for which the inhibition was 2.71% (inactive).

Turning to `Cc1[nH]c2ccccc2c1CC(=O)Nc1ccc(Nc2cccnc2)c(-c2cccc(Cl)c2)c1`, the inhibition is 3.75% (inactive). The same measure for `C[C@@H](CN1C2=NC[C@@H](Cc3ccccc3)N2C[C@H]1Cc1ccc(O)cc1)NC(=O)CCC1CCCCC1`: 2.48% (inactive). Regarding `O=C(Nc1ccc(Br)cn1)c1ccc([N+](=O)[O-])cc1Cl`, the inhibition was 1.57% (inactive).

With `O=C(NCc1ccccc1)[C@H]1CCCN1C(=O)[C@H]1CCCN1C(=O)c1cc(F)cc(F)c1`, the inhibition is 2.09% (inactive). Take `COc1cccc(CNC(=O)[C@H]2CCCN2C(=O)[C@H]2CCCN2C(=O)c2ccc(F)cc2)c1`: the inhibition is 1.78% (inactive). The value for `O=C(Cn1cc(C(=O)c2cccs2)c2ccccc21)NCc1cccs1` was 3.17% (inactive); that for `Cc1ccccc1C(=O)N[C@H](C(=O)N1CCC[C@H]1C(=O)NCc1ccccc1)C(C)C` was -1.25% (inactive). The value for `CCCOc1ccc(Cl)cc1Nc1nc(NCCO)nc(N2CCCC2)n1` was 0.63% (inactive); that for `CCOc1ccc(N(CC(=O)Nc2ccccc2F)S(=O)(=O)c2c(C)[nH]c(=O)[nH]c2=O)cc1` was 3.53% (inactive). Turning to `Cc1noc(C)c1NC(=O)Nc1ccc2c(c1)C(=O)N([C@H](C)CO)C[C@H](C)[C@H](CN(C)Cc1ccncc1)OCCCC[C@@H](C)O2`, the inhibition is 2.8% (inactive). Take `CCOc1ccc(C(CC(=O)O)n2cnnn2)cc1OC` (stereo not given): the inhibition was 3.64% (inactive). The value for `COc1cccc(/C=N/Nc2ncc(C(F)(F)F)cc2Cl)c1O` was 24.4% (active); that for `CCOC(=O)N1CCN(C(=O)C[C@H]2C[C@@]3(C(=O)OC)C(=C[C@H](C4CCCC4)O[C@@H]3C)N(Cc3ccccc3)C2=O)CC1` was -1.47% (inactive).

As a reminder, the inhibition is the relative decrease from the control value, in per cent.
